Laboratory results published in PubChem BioAssay AID2620 (National Center for Advancing Translational Sciences (NCATS), 2010).
Records with an inconclusive call do not appear. Active and inactive are the calls of the source. Calls come from the whole dose curve; as a rule, active = well fitted curve in the direction sought with a large enough effect; inconclusive = small, poorly fitted or top-dose-only effect, or another doubt; inactive = no such curve, though single readings can be large or run the other way.

Molecular target: Pyruvate kinase PKM (Homo sapiens) (UniProt P14618)
Sequence (P14618 whole entry, looked up, canonical isoform): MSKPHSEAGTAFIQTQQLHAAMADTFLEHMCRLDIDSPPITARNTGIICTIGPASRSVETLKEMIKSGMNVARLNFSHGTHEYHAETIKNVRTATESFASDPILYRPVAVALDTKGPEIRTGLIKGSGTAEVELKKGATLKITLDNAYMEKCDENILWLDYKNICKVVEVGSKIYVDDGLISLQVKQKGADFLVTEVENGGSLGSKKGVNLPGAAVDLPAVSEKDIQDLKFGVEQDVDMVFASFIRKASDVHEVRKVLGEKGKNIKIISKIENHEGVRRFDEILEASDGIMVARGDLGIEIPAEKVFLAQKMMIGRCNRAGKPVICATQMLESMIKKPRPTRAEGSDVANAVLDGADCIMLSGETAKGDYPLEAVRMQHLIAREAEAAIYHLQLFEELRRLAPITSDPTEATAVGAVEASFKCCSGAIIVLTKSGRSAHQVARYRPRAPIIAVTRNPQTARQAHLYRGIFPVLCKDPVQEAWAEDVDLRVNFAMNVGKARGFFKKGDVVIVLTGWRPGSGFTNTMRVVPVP
Assay: Secondary LDH Assay for Activators of Human Pyruvate Kinase M1 Isoform: for Probe SAR
Summary of the method: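 10 nM hPK-M1 coupled to 1 uM LDH, with 0.1 mM PEP, 4.0 mM ADP, 0.2 mM NADH, 50 mM Tris pH 8.0, 200 mM KCl, 15 mM MgCl2 (final). NADH fluorescence depletion followed kinetically 3-6 min; initial rates normalized to uninhibited controls.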

Row | Structure (SMILES) | outcome
1 | Cc1ccc(NS(=O)(=O)c2ccc3c(c2)CC(=O)N3C)cc1C | inactive
2 | O=S1(=O)N=C(Oc2ccc(Cl)cc2)c2ccccc21 | inactive
3 | Cc1ccc(NS(=O)(=O)c2ccc3[nH]c(=O)[nH]c3c2)cc1C | inactive
4 | O=C1CCc2cc(S(=O)(=O)Nc3ccc4c(c3)CCC4)ccc2N1 | inactive
5 | Cn1c2cc(S(C)=O)sc2c2cnn(Cc3cccc(N)c3)c(=O)c21 (stereo not given) | inactive
6 | Cc1ccc(NS(=O)(=O)c2ccc3c(c2)n(C)c(=O)n3C)cc1C | inactive
7 | O=C1c2ccccc2C(=O)N1c1cc(=O)c2ccccc2[nH]1 | inactive
8 | Cc1ccc(NS(=O)(=O)c2ccc3c(c2)CCN(C(=O)C(F)(F)F)C3)cc1C | inactive
9 | Cc1ccc(NS(=O)(=O)c2ccc3c(c2)CCC(=O)N3)cc1C | inactive
10 | Cc1ccc(N2C(=O)c3ccccc3C2=O)c(C)c1 | inactive
11 | Cc1cc(N2C(=O)c3ccccc3C2=O)no1 | inactive
12 | O=C1c2ccccc2C(=O)N1c1ccccn1 | inactive
13 | Cc1ccc(NS(=O)(=O)c2ccc3c(c2)N(C)CCO3)cc1C | inactive
14 | COc1ccc(NS(=O)(=O)c2ccc3c(c2)CCC(=O)N3)cc1 | inactive
15 | COc1ccc(S(=O)(=O)Nc2ccc(C)c(C)c2)cc1 | inactive
16 | CCCCN1C(=O)c2ccccc2C1=O | inactive
17 | O=C1CCc2cc(S(=O)(=O)Nc3ccccc3F)ccc2N1 | inactive
18 | O=C1CCc2cc(S(=O)(=O)Nc3ccccc3-c3ccccc3)ccc2N1 | inactive
19 | COc1cccc(Cn2ncc3c4sc(SC)cc4n(C)c3c2=O)c1 | inactive
20 | COc1cc(N2C(=O)c3ccccc3C2=O)c2ncccc2c1 | inactive
